Source: PubChem (National Center for Advancing Translational Sciences (NCATS))
uPA surface inh: qHTS for Inhibitors of Cell Surface uPA Generation; Potency, µM (top dose mostly 38.3 µM), inactives show at the highest dose activity change, negative = inhibition, usual class: inhibitors; 330,000 compounds, 0.31% hits; cell surface uPA generation assay, qHTS; active = well fitted inhibition curve with a large enough effect; inconclusive = small, poorly fitted or top-dose-only effect; inactive = no such curve, though single readings can be large or run the other way; tested in mouse RAW 264.7 cells; note: potency is the fitted concentration of half-maximal effect; nearly all actives have a fitted effect of over 55% in size
IL-1B inflam inh: qHTS for Inhibitors of Inflammasome Signaling: IL-1-beta AlphaLISA Primary Screen. THP-1 LPS/ATP IL-1B secretion, AlphaLISA, 16 h; hits give low values. activity change, % at 57.5 µM. 360,000 compounds, 4.7% hits. AID 743279, 2014; in the data active = activity change below about -50%; inconclusive = mostly about -30% to -49%
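THP-1 cells pretreated 1 hr with compounds (up to 57.5 uM final), then stimulated with LPS (250 ng/mL final) plus ATP (1.25 mM final); secreted IL-1B measured by AlphaLISA after 16 hr, decreased signal indicating inhibition.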
HT1080NT lethal: qHTS for induction of synthetic lethality in tumor cells producing 2HG: qHTS for the HT-1080-NT fibrosarcoma cell line; HT-1080-NT fibrosarcoma viability, CellTiter-Glo ATP luminescence, 48 h; Potency, µM (doses to about 46.1 µM), inactives show top-dose activity, negative = less viability, most hits filed as cytotoxic; 360,000 compounds, 1.6% hits; AID 686970, 2013;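 note: NT is the 2HG producing partner of a matched IDH1 knockdown line; potency is the fitted concentration of half-maximal effect; 0% = DMSO-treated cells and -100% = media-only wells without cells; nearly all actives have a fitted effect of over 55% in size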
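Fibrosarcoma NT cells, 750 per well in 5% FBS RPMI, were exposed to compound for 48 hours. Viability: CellTiter-Glo luminescence.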
TDP1 cell CPT: qHTS for Inhibitors of human tyrosyl-DNA phosphodiesterase 1 (TDP1): qHTS in cells in presence of CPT; chicken DT40 Tdp1-/-;hTDP1 cells + 20 nM CPT, ATP luminescence, 48 h; Potency, µM (series often up to 46.2 µM), without a hit: at the top dose activity change, negative = growth inhibition, usual class: inhibitors; 420,000 compounds, 12% hits; note: potency is the fitted concentration of half-maximal effect; nearly all actives have a fitted effect of over 55% in size
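Chicken DT40 Tdp1-/- cells complemented with human TDP1, 400 cells/well, exposed to compounds plus 20 nM camptothecin for at least 48 h at 37 C; viability read as ATP content by CellTiter-Glo luminescence.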
HT1080 IDH1KD tx: qHTS for induction of synthetic lethality in tumor cells producing 2HG: qHTS for the HT-1080-IDH1KD cell line | HT-1080 IDH1 knockdown viability, ATP luminescence, 48 h | Potency, µM (doses to about 46.1 µM), for inactives: top-dose activity, negative = toxicity, hits mostly cytotoxic | 360,000 compounds, 2% hits | AID 686971, 2013;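 note: potency is the fitted concentration of half-maximal effect; 0% = DMSO wells and -100% = cell-free medium wells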
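IDH1KD HT-1080 cells, 750/well, RPMI + 5% FBS; compound pinned after 2 h settling; 48 h, 37 °C; CellTiter-Glo luminescence; % activity normalised to DMSO and no-cell wells; curves fitted, classed by r2 and efficacy.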
TDP1 cell noCPT: qHTS for Inhibitors of human tyrosyl-DNA phosphodiesterase 1 (TDP1): qHTS in cells in absence of CPT; DT40 Tdp1-/- hTDP1 cells, no CPT, ATP luminescence, 48 h; Potency, µM (titrated, usually from 46.2 µM), for inactives: top-dose activity change, negative = growth inhibition, usual class: inhibitors; 420,000 compounds, 15% hits; AID 686978, 2013; note: potency is the fitted concentration of half-maximal effect; nearly all actives have a fitted effect of over 55% in size
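Camptothecin absent (DMSO only). Human TDP1-complemented DT40 knockout cells, 400 cells/well, 37 °C for minimum 48 hr; ATP measured via CellTiter-Glo, 30 min dark incubation, luminescence.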
The depositor's hits bear a star; i = inactive; ? = inconclusive; · = no result given. Shown are actives, neighbours in structure and some others; about 19% of the full set was active somewhere. Unless noted, calls come from the whole dose curve; as a rule, active = well fitted curve in the direction sought with a large enough effect; inconclusive = small, poorly fitted or top-dose-only effect, or another doubt; inactive = no such curve, though single readings can be large; an effect the other way counts as inactive or inconclusive. Unless noted, % is set by controls: 0 for no effect and ±100 for the full control effect.

SMILES	uPA surface inh	IL-1B inflam inh	HT1080NT lethal	TDP1 cell CPT	HT1080 IDH1KD tx	TDP1 cell noCPT
Cc1cc(C=O)c(C)n1-c1ccc(N2CCCC2)c([N+](=O)[O-])c1	-3%	-3	8%	?	0%	26µM*
CCOC(=O)c1sc(N(Cc2ccccc2)C(=O)COC(=O)c2ccccc2O)nc1C	-3%	0	12%	-28%	2%	?
CC1(C)Cc2cccc(OCC(=O)OCC(=O)Nc3cccc(S(N)(=O)=O)c3)c2O1	3%	-6	3%	5%	-1%	1%
CCNS(=O)(=O)c1cccc(C(=O)c2c(C)cc3ccccn23)c1	-3%	-15	6%	?	6%	15µM*
Cc1c(C(=O)OCc2ccc(F)cc2)sc2nc3n(c(=O)c12)CCC3	5%	30	17%	-8%	10%	?
COc1ccc(C(=O)C2CCCN(Cc3ccc4nonc4c3)C2)cc1OC (stereo not given)	4%	-18	1%	-19%	-15%	-18%
NS(=O)(=O)c1ccc(CCNCc2ccccc2OCc2ccc(Cl)cc2)cc1	-10%	-81*	23µM*	23µM*	15µM*	?
Cc1cccc(CNc2ncncc2-c2cccc(NS(C)(=O)=O)c2)c1	·	·	·	-21%	·	-29%
COc1cccc(CN(C)C(=O)c2ccc(N3CCCC3)c([N+](=O)[O-])c2)c1	4%	-27	0%	16µM*	-6%	23µM*
Cc1ncsc1C(=O)Nc1nc2c(s1)CCCC2	1%	9	?	-29%	?	?
COc1ccc(OC)c(CNC(=O)c2cc(-c3ccc(Cl)s3)nc3ccccc23)c1	·	·	·	15µM*	·	9.2µM*
COc1cccc(-c2nn3c(-c4cc(C)[nH]n4)nnc3s2)c1	0%	·	10%	16µM*	-4%	11µM*
O=C(Nc1ccc(Br)cc1)C(Cc1ccccc1)NS(=O)(=O)c1cccc2nsnc12 (stereo not given)	·	·	·	-29%	·	-28%
Cc1ccc(C)c(C2NC(=O)c3ccccc3N2)c1 (stereo not given)	?	10	?	0.73µM*	2.3µM*	0.58µM*
Cc1cc(N2CCCCC2C)nc(-c2ccccc2O)n1 (stereo not given)	0%	-10	16%	23µM*	-1%	21µM*
COc1cc(OC)c(N(C)C(=O)c2c(C)oc3ncn(CC(C)C)c(=O)c23)cc1Cl	·	·	·	-12%	·	-27%
CCCN(CCC)C(=O)CSc1nc2n[nH]c(C)c2c(=N)n1-c1ccc(OC)cc1	-11%	-12	-18%	13µM*	-23%	10µM*
Cc1ccc(C)c(NC(=O)CSc2nc(=O)n(CCN(C)C)c3c2CCC3)c1	·	·	·	-16%	·	-1%
Cc1ccc(C(O)c2ncc(-c3ccc4ccccc4c3)[nH]2)cc1 (stereo not given)	·	17	-10%	?	14%	?
COc1ccc(N(CC(=O)N2CCN(Cc3ccccc3)CC2)S(=O)(=O)c2ccccc2)cc1	-3%	-7	4%	?	0%	?
